In all, about 1,100 compounds went through this assay and about 390 (35%) were called active. Roughly 30% stayed inconclusive and do not appear here. This is one part of the list. A number with no mark means an inactive call. Calls come from the whole dose curve; as a rule, active = well fitted inhibition curve with a large enough effect; inconclusive = small, poorly fitted or top-dose-only effect; inactive = flat fitted curve, though single readings scatter.
% is set by controls: 0 for no effect and ±100 for the full control effect; potency is the fitted concentration of half-maximal effect.

This assay has as its target Luciferin 4-monooxygenase (Photinus pyralis) (UniProt P08659). Kind of assay: qHTS of Nrf2 Activators: Hit Validation in Secondary FLuc Assay. Note: nearly all actives have a fitted effect of over 65% in size. To be noted: firefly luciferase inhibition counter-screen, luminescence; series mostly up to 57.5 µM; activity, negative = inhibition: at the top concentration. The gist of the method:
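Purified firefly luciferase is tested for inhibition by compounds in the presence of its substrates, ATP and D-luciferin, each at Km. Inhibition marks likely false positives arising from reporter-enzyme stabilization.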
Consider `Brc1ccc(C2=CC(c3ccco3)n3nnnc3N2)cc1` (stereo not drawn), for which the “activity, negative = inhibition” value was -8.07%.
In the case of `CCn1nc(C)c(Br)c1-c1nc(-c2cccc(C)c2)no1`, the “activity, negative = inhibition” value was -25.7%.
On to `Cc1cccc(-c2nnc(-c3cccc4ccccc34)o2)c1`, for which the Potency was 0.675 µM (active).
With `CCOc1ccc(Br)cc1-c1noc(-c2cccs2)n1`, the “activity, negative = inhibition” value was -20.8%.
As for `COC(=O)c1sccc1NC(=O)c1cc(C)on1`, the “activity, negative = inhibition” value was 6.05%.
As to `COc1ccc(C(C#N)=C2C=CC(=NO)C=C2)cc1`, the Potency is 8.49 µM (active).
As to `c1coc(CSc2ncnc3c2oc2ccccc23)c1`, the Potency is 5.36 µM (active).
With `O=[N+]([O-])c1cccc2ccc(/C=C/c3ccc(F)cc3)nc12`, the Potency was 2.39 µM (active).
Turning to `Cc1ccc(Nc2nc(C(N)=O)c(NC(=O)c3ccccc3Br)s2)cc1`, the Potency was 13.5 µM (active).
On the same count and under the same terms, the value for `O=C(Nc1ccc(F)cc1)c1cc2ccccc2o1` was 0.953 µM (active).
As for `O=C(CCCc1ccccc1)Nc1cccc([N+](=O)[O-])c1`, the Potency was 7.57 µM (active).
`O=C(/C=C/c1ccco1)Nc1cccc(S(=O)(=O)N2CCOCC2)c1`: the Potency is 13.5 µM (active).
Still for that read-out and setting: for `Cc1ccsc1/C=N/N=C1\C(=O)Nc2ccccc21` the value was 3.38 µM (active).
The same measure, in the same setting: the value for `Cc1ccc(-c2nc3cccnc3s2)cc1NC(=O)c1ccco1` was 8.49 µM (active).
On to `N#Cc1nc(-c2ccco2)oc1N1CCCC1`, for which the “activity, negative = inhibition” value is 6.93%.
Take `O=C1/C(=C\c2ccco2)NC(=S)N1c1ccccc1`: the Potency was 8.49 µM (active).
The same measure, in the same setting: the value for `Cc1nc2sc(C(=O)c3ccccc3)c(N)c2c2c1CCCC2` was 1.9 µM (active).
Regarding `COC(=O)c1ccccc1NC(=O)/C=C/c1ccco1`, the Potency was 8.49 µM (active).
Take `COC(=O)C1=C(C)N(C)C(=O)/C1=C\c1ccco1`: the “activity, negative = inhibition” value is -22.6%.
Same read-out and setting: the value for `O/N=C/c1ccc2cccc(OCc3ccccc3)c2n1` was -3.72%.
Turning to `N/C(=N\OC(=O)c1cccc2ccccc12)c1cccnc1`, the “activity, negative = inhibition” value was 4.57%.
Consider `O=C(N/N=C/C=C/c1ccco1)c1cccc([N+](=O)[O-])c1`, for which the “activity, negative = inhibition” value was -19.3%.
Take `CN1CCN(c2sc(S(C)(=O)=O)nc2S(=O)(=O)c2ccc(Cl)cc2)CC1`: the “activity, negative = inhibition” value was -0.708%.
Consider `Cc1ccc2cc3c(NC(=O)c4ccco4)nn(C)c3nc2c1`, for which the Potency is 12 µM (active).
As for `COc1ccccc1C(=O)COC(=O)c1cccs1`, the Potency is 2.69 µM (active).
`O=C(CSc1nccc(-c2cccs2)n1)Nc1cccc(Cl)c1`: the “activity, negative = inhibition” value was -5.97%.
Same read-out and setting: the value for `c1coc(-c2ccnc3nc(-n4cccc4)nn23)c1` was -29.9%.
Take `CSc1ccccc1NC(=O)c1cc(-c2cccs2)on1`: the Potency was 3.38 µM (active).
Take `C[C@H]1CCC[C@]2(C)C[C@H]3OC(=O)C(CN4CCCCCC4)[C@H]3C=C12` (stereo partly drawn): the “activity, negative = inhibition” value is 1.07%.
As for `CC(=O)N(/N=C1\Sc2ccccc2C1=O)c1ccccc1`, the Potency is 0.301 µM (active).
On to `CCOc1ncccc1C(=O)NNC(=O)c1ccc(NS(=O)(=O)c2cccs2)cc1`, for which the “activity, negative = inhibition” value was -0.928%.
In the case of `COC(=O)c1sccc1NC(=O)c1ccccc1`, the “activity, negative = inhibition” value is -5%.
On the same count and under the same terms, for `Cc1ccc(S(=O)(=O)c2nc(S(C)(=O)=O)sc2N2CCC3(CC2)OCCO3)cc1` the value was 0.757%; for `CC(=O)OC1(C(C)=O)CCC2C3CC(C(F)(F)F)C4=CC(=O)CCC4(C)C3CCC21C` (stereo not drawn), -0.683%; for `CC(=O)N1CCc2c(sc(NC(=O)CCS(=O)(=O)c3ccccc3)c2C#N)C1`, 2.37%.
On the same count and under the same terms, for `Cc1ccc(Cl)c2sc(NC(=O)C3CC3)nc12` the value was 2.02%.
For `Cc1ccc(O)c(NC(=O)c2cc([N+](=O)[O-])ccc2Cl)c1`, the “activity, negative = inhibition” value is -21.1%.
Regarding `O=C(Nc1c(Br)cc2c(c1Br)Cc1ccccc1-2)C(F)(F)F`, the “activity, negative = inhibition” value is -22.6%.
With `CNc1ccc(Br)cc(C(=O)/C=C/c2cccc(Cl)c2Cl)c1=O`, the Potency was 4.78 µM (active).
Turning to `Cc1sc2ncnc(NCc3ccco3)c2c1C`, the “activity, negative = inhibition” value was -16.7%.
Turning to `CN1CCN(CCCNC(=O)c2cc3c(=O)n(C)c4ccccc4c3s2)CC1`, the “activity, negative = inhibition” value was -18.5%.
Consider `NC(=O)c1nc(Nc2ccccc2)sc1NC(=O)c1ccccc1Br`, for which the “activity, negative = inhibition” value was -28.1%.
On the same count and under the same terms, the value for `Cc1ccc(CNC(=O)c2sccc2-n2cccc2)cc1` was -11.8%.
On to `c1ccc(-c2cc3c(ccc4nonc43)nn2)cc1`, for which the “activity, negative = inhibition” value was -18.2%.
As for `Cc1ccc2cccc(NC(=S)NC(=O)c3ccccc3)c2n1`, the Potency was 6.01 µM (active).
For the compound `O=C(Nc1ccccc1[N+](=O)[O-])C1COc2ccccc2O1` (stereo not drawn), the Potency was 3.01 µM (active).
Take `COc1ccc(C(C)=O)cc1OCc1ccccc1`: the “activity, negative = inhibition” value is 2.24%.
As for `COCCN(C(=O)COC(=O)/C=C/c1ccccc1Cl)c1c(N)n(Cc2ccccc2)c(=O)[nH]c1=O`, the “activity, negative = inhibition” value is 3.75%.
With `COc1nc(-c2ccccc2)cc(-c2ccccc2)n1`, the “activity, negative = inhibition” value is -16.4%.
As for `COCCn1c(=NC(=O)c2cc(Cl)sc2Cl)sc2cc(S(N)(=O)=O)ccc21`, the Potency was 15.1 µM (active).
The same measure, in the same setting: for `N/C(=N\OC(=O)c1cc(Cl)ccc1Cl)c1cccnc1` the value was 4.78 µM (active).
Take `N#CC(C(=O)NCc1ccco1)c1nc2ccccc2nc1N1CCOCC1` (stereo not drawn): the “activity, negative = inhibition” value is -12.9%.
Consider `Cc1ccc(S(=O)(=O)c2nc(S(C)(=O)=O)sc2N2CC(C)OC(C)C2)cc1` (stereo not drawn), for which the “activity, negative = inhibition” value was 8.48%.
As for `CCOC(=O)c1ccsc1NC(=O)CCS(=O)(=O)c1ccccc1`, the “activity, negative = inhibition” value is 2.57%.
Take `O=C1NC(=Nc2ccccc2)S/C1=C\C=C\c1ccco1`: the Potency was 6.01 µM (active).
The same measure, in the same setting: the value for `CC1=NC(=O)C(N=Nc2cccc(O)c2)N1c1ccccc1` (stereo not drawn) was 3.79 µM (active); that for `O=C1C(=C2CCc3ccccc32)Cc2ccccc21` was 0.301 µM (active).
For the compound `Cn1nnnc1Sc1ncnc2scc(-c3cccc4ccccc34)c12`, the “activity, negative = inhibition” value was -25.5%.
As for `CCn1c(NC(=O)c2cccs2)nc2ccccc21`, the Potency is 12 µM (active).
Turning to `O=C(CC(=O)c1ccccn1)c1ccccc1`, the Potency was 5.36 µM (active).
As to `c1ccc(-c2noc(-c3cccnc3)n2)cc1`, the Potency is 3.01 µM (active).
Take `O=C(/C=C/c1ccccc1Cl)Nc1nc(-c2cccs2)ns1`: the Potency is 1.69 µM (active).
As for `COc1ccc(OC)c(NC(=O)C(C#N)=Cc2ccco2)c1`, the Potency is 9.53 µM (active).
The same measure, in the same setting: for `COc1ccc2[nH]c3c(NCc4ccco4)ncnc3c2c1` the value was 4.78 µM (active).
`Cc1ccc(-c2nc(C=Nc3ccc(O)cc3)c(O)o2)cc1`: the Potency was 2.69 µM (active).
As to `C=C(NC(=O)C(=C)NC(=O)c1csc(C2=NC3c4csc(n4)C4NC(=O)c5csc(n5)C(C(C)(O)C(C)O)NC(=O)C5CSC(=N5)/C(=C/C)NC(=O)C(C(C)O)NC(=O)c5csc(n5)C3(CC2)NC(=O)C(C)NC(=O)C(=C)NC(=O)C(=C)NC(=O)C(C(C)C)NC2C=Cc3c(C(C)O)cc(nc3C2O)C(=O)OC4C)n1)C(N)=O` (stereo not drawn), the Potency was 7.57 µM (active).
As to `O=C(CN1CCN(Cc2ccccc2Cl)CC1)N/N=C/C=C/c1ccco1`, the “activity, negative = inhibition” value was 0.724%.
Consider `COc1ncccc1-c1cc2nc(NCCNC(C)=O)n(C)c(=O)c2s1`, for which the Potency was 15.1 µM (active).
As for `Cc1cc(N/N=C/c2c(O)ccc3ccccc23)nc(-c2ccccc2O)n1`, the Potency is 7.57 µM (active).
For `CC(/C=C(\NC(=O)c1ccccc1)C(=O)N=Nc1c(O)[nH]c2ccc(C)cc12)=C\c1ccccc1`, the “activity, negative = inhibition” value was -11.7%.
The same measure, in the same setting: for `COC(=O)c1cc(S(=O)(=O)C(C)C)c(S(C)=O)s1` (stereo not drawn) the value was 1.94%.
As to `CC1(C)C(=O)OC(/C=C/c2cccc([N+](=O)[O-])c2)C(C)(C)C1=O` (stereo not drawn), the “activity, negative = inhibition” value was 1.52%.
The same measure, in the same setting: the value for `Cc1c(=O)n(OCc2ccc(Cl)cc2)c2ccccc2[n+]1[O-]` was 1.48%.
